HIF act: HIF pathway transcriptional activation. hit rate 0.32% among 300,000. activation, % at 7.5 µM (by protocol). U2OS HRE-luciferase reporter, luminescence; normalized: DMSO 0%, desferrioxamine 100%;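 active means mean activation of at least 10% of the iron chelator positive control signal, with at least half of replicates also reaching 10%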
Hsp70 act: Hsp70 transcriptional activation, primary screen. hit rate 0.04% among 200,000. activation, % at 10 µM. HeLa Hsp70 promoter luciferase reporter, luminescence; scaled: vehicle 0, proteasome-inhibitor control 100%;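 active means activation above the mean across all tested compounds plus 3 SD, cutoff set per campaign, cut at about 5.5% in these data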;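 further: 100% = MG132 at 30 µM as the positive control and 0% = DMSO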
GalR3 antagonist: antagonists of human GalR3 | O60755 | HEK293 GalR3-CNG cAMP membrane potential fluorescence; galR3 body fused to GalR1 C-terminus | inhibition, % at 3 µM | hit rate 0.44% among 360,000 | AID 651719;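 active means inhibition above the screen-wide average plus 3 SD, cut at about 13% in these data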;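 further: forskolin and galanin both at EC90 stimulate the cells; cAMP rise reported by CNG channel membrane potential dye signal; 0% = forskolin plus galanin with DMSO and 100% = forskolin alone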
Target sequence (O60755 1-299 limits assumed): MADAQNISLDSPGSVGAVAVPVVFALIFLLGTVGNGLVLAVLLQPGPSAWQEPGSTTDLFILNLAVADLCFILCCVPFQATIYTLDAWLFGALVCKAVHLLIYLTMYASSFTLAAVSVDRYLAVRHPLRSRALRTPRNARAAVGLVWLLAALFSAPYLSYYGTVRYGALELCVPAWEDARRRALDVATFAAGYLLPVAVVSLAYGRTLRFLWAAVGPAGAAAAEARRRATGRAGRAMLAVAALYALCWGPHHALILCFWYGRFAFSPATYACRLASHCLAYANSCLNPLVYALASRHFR
SMARCA2 activ: increases SMARCA2 function in MMTV reporter cells | hit rate 1% among 370,000 | AID 652017 | MG213 cells, MMTV-luciferase reporter, dexamethasone, overnight | activation, % at 9.1 µM; in the data active means activation above about 7.8%;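 further: 0% = vehicle wells and 100% = reference activator wells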
GAA850 FXN act: frataxin GAA850 promoter activation | hit rate 0.56% among 360,000 | AID 540364 | activation, % at 6 µM | HEK293 lucGAA850 FXN promoter luciferase reporter, 24 h; percent of 10 µM SAHA response;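 active means activation above the average of all compounds screened plus 3 SD, cutoff fixed separately per campaign, cut at about 7.5% in these data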;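 further: 0% = DMSO wells and 100% = 10 µM SAHA wells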
GalR3 antag conf: confirmation of human galanin receptor 3 antagonists; shares compounds with GalR3 antagonist; HEK293 GalR3 CNG cAMP biosensor, membrane potential fluorescence; galR3 fused to GalR1 carboxy tail; challenged with forskolin and galanin at EC90; inhibition, % at 3 µM; hit rate 59% among 1,600; AID 652245;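 active means inhibition above the primary screen's cutoff, the mean inhibition of all screened compounds plus 3 SD, cut at about 13% in these data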;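 further: 0% = forskolin plus galanin and 100% = forskolin alone with DMSO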
HEK-CNG parental: acts as nonspecific agonist in parental HEK-CNG cells; AID 652268; HEK293-CNG parental cells, cAMP membrane potential fluorescence; normalised: DMSO wells 0%, forskolin wells 100%; shares compounds with GalR3 antagonist; activation, % at 3 µM; hit rate 10% among 1,600; in the data active means activation above about 1.3%
* marks the source's active call; other numbers are inactive results; . = no result given. A selection: hits, their analogues and other compounds. The true share with any hit is near 2.2%.

SMILES	HIF act	Hsp70 act	GalR3 antagonist	SMARCA2 activ	GAA850 FXN act	GalR3 antag conf	HEK-CNG parental
O=C(CSc1nc2ccccc2c(=O)n1-c1ccc(Cl)cc1)NNC(=S)Nc1ccccc1	.	.	.	3.5	.	.	.
Cc1ccccc1CS(=O)(=O)Cc1ccc(C(=O)Nc2ccc(F)cc2)o1	.	.	.	-7.4	.	.	.
N/C(=N\OC(=O)c1ccc(Br)cc1)c1ccncc1	1.3	0.3	-2.0	3.5	2.8	.	.
O=C(Nc1ccncc1)c1cccc(S(=O)(=O)N2CCc3ccccc32)c1	0.5	.	75.5*	-4.6	-2.0	46.2*	-0.5
O=C(Nc1ccccc1)/C(=C/c1ccc(O)cc1)NC(=O)c1ccco1	0.2	.	15.1*	-1.9	0.2	-1.4	0.2
O=C(CSc1nc2ccccc2nc1N1CCCCC1)N1CCN(S(=O)(=O)c2cc(Cl)ccc2Cl)CC1	.	.	.	-3.0	.	.	.
O=C(O)/C=C/c1ccc([N+](=O)[O-])o1	0.6	-0.3	-3.1	-3.7	2.8	.	.
CN(CCO)c1cccc2c1S(=O)(=O)N(Cc1cn(Cc3ccccc3C(F)(F)F)nn1)Cc1ccccc1O2	.	.	.	-2.9	.	.	.
C[C@@H]1CN([C@@H](C)CO)C(=O)CCCn2nncc2CO[C@H]1CN(C)S(=O)(=O)c1ccc(-c2ccccc2)cc1	.	.	13.0*	-3.8	-1.0	45.4*	0.1
O=C(N/N=C/c1sc2ccccc2c1O)c1ccccc1	5.2	-0.2	.	.	-9.9	.	.
C/C(C=NNC(=O)CSc1nnc(-c2ccccc2)n1-c1ccc(C)cc1)=C\c1ccco1	.	.	.	2.3	.	.	.
CC(=O)c1cn(CCOc2cc(C)ccc2C)c2ccccc12	1.1	.	84.4*	-4.1	-2.6	84.5*	0.8
C[C@@H]1COc2cc(F)ccc2S(=O)(=O)N1C	.	.	.	-0.7	.	.	.
O=C(CSc1ccc(-c2ccccn2)nn1)NCc1ccc(Cl)cc1	0.0	-0.3	-3.0	-0.5	1.1	.	.
O=C(NCc1ccc(C(=O)N2CCCC2)cc1)c1cccc(Br)c1	.	.	.	-1.2	.	.	.
CC(=O)N1N=C(c2cccc(NS(C)(=O)=O)c2)CC1c1ccc2c(c1)OCO2 (stereo not given)	1.8	.	-8.9	1.6	3.1	.	.
O=C(Nc1ccccc1Cl)c1ccc(C(=O)Nc2ccccc2Cl)cc1	.	.	-5.1	-6.2	1.3	.	.
CCc1nnn2c1Cn1c3ccccc3c(=O)n1[C@@H](C)C2	.	.	.	-0.6	.	.	.
O=C(NC1CCCCN(Cc2cccc(Cl)c2)C1=O)c1cccc([N+](=O)[O-])c1 (stereo not given)	.	.	.	-2.6	.	.	.
CCOC(=O)c1c(C)[nH]c(C(=O)COC(=O)COc2ccccc2C=O)c1C	0.2	-0.5	13.8*	-4.2	1.9	-0.3	0.1
O=C(N/N=C/c1cc([N+](=O)[O-])ccc1Cl)c1cc(-c2ccccc2)nc2ccccc12	0.4	.	1.3	4.5	-0.5	.	.
COC(=O)C1=C[C@@H](C(=O)OC)[C@@H]2C3=C(C(=O)[C@]2(CC(C)C)NC(=O)c2ccccc2)[C@H](C)n2c(=O)n(-c4ccccc4)c(=O)n2[C@@H]3C1	-1.0	.	13.5*	-0.1	1.7	1.8	0.0
CCn1c2ccccc2c2cc(NC(=O)COC(=O)c3cccc(F)c3F)ccc21	.	.	.	-1.4	.	.	.
CC(=O)c1cc(Cl)ccc1OCC(=O)NC1CCCC1	.	.	-1.8	2.3	2.4	.	.
COc1ccc(N=Nc2ccc(CO)cc2)cc1	0.2	.	-2.8	6.8	-0.9	.	.
SMILES	HIF act	Hsp70 act	GalR3 antagonist	SMARCA2 activ	GAA850 FXN act	GalR3 antag conf	HEK-CNG parental
Cc1ccc(NC(=O)CSc2ncn[nH]2)cc1S(=O)(=O)N1CCOCC1	-0.9	-0.1	18.3*	-4.8	0.4	7.5	-0.1
CCCOc1ccc(Cn2c(=O)oc3ccc(C)cc32)cc1OC	0.1	-0.1	14.0*	-4.4	0.3	-0.4	0.1
CCOc1ccc(-n2c(SCC(=O)Nc3ccc4cn[nH]c4c3)nnc2-c2ccncc2)cc1	.	.	.	-4.4	.	.	.
C=CCN(C)CC#Cc1ccc(OC)cc1	.	.	.	6.2	.	.	.
N#C/C(=N\Nc1cc(Cl)cc(Cl)c1)c1nnc2n1CCCCC2	0.2	-0.3	15.2*	-3.2	5.5	0.4	1.7*
CN(c1ccc(C(=O)Nc2ccc(S(=O)(=O)N3CCCC3)cc2)cc1)S(C)(=O)=O	0.1	-0.2	93.5*	-4.5	-2.4	95.4*	0.0
COCC(C)n1c(C)cc(C(=O)COC(=O)c2ccc3c(c2)NC(=O)CS3)c1C (stereo not given)	0.1	0.0	16.9*	-1.8	1.5	10.4	0.1
CCOC(=O)Cn1cc(CN2C(C(=O)OC)CN(C3CCCC3)CCS2(=O)=O)nn1 (stereo not given)	.	.	.	-1.9	.	.	.
COc1ccc(-n2c(SCc3ccc([N+](=O)[O-])cc3)nnc2-c2ccco2)cc1	.	.	.	-4.8	.	.	.
Nc1nnnn1/N=C\c1ccc(Cl)c([N+](=O)[O-])c1	0.2	-0.4	18.0*	3.0	2.7	13.8*	0.1
CC(C)(C)C1=C(C#N)C(c2cc3c(cc2Br)OCO3)C(C#N)=C(N)O1 (stereo not given)	-0.4	.	.	1.0	6.2	-3.2	0.3
COC(=O)[C@]12C[C@H](CC(=O)NCCc3ccccc3OC)C(=O)N(Cc3ccco3)C1=C[C@H](C1CCCC1)O[C@@H]2C	.	.	.	-1.6	.	.	.
COc1ccc(CC(=O)Nc2cccc(S(=O)(=O)N3CCCCCC3)c2)cc1OC	-0.6	-0.4	104.5*	-7.1	-4.7	99.2*	-0.8
O=[N+]([O-])c1ccc(NN=Cc2ccccc2O)nc1	.	.	-11.0	-2.8	-0.8	.	.
COc1cccc(N2CCN(C(=O)CCCCCn3c(=S)[nH]c4cc5c(cc4c3=O)OCO5)CC2)c1	-1.9	.	1.9	0.8	-0.4	.	.
CN=C1SC(CC(=O)Nc2ccccc2F)C(=O)N1/N=C/c1ccc(O)c(OC)c1 (stereo not given)	-0.3	-0.1	21.8*	3.5	4.0	14.7*	-0.1
O=c1[nH]c2cccnc2c2ccsc12	0.4	-0.1	22.8*	0.7	1.8	16.7*	0.4
C/C(=N/NC(=O)CN1CCN(Cc2ccccc2Cl)CC1)c1cccc(O)c1	.	.	.	-4.0	.	.	.
Cc1ccc(NC(=O)CSc2ncnc3ccccc23)cc1S(=O)(=O)N1CCCCCC1	2.4	-0.1	95.8*	-3.1	-1.4	108.1*	-1.5
O=C(CN1C(=O)CCC1=O)Nc1cccc2c1C(=O)NC2=O	-0.1	-0.5	20.6*	-6.7	0.9	15.1*	0.0
COc1cccc(Cn2nc(C(=O)O)c3ccccc3c2=O)c1	0.0	-0.3	19.1*	3.3	3.3	15.6*	-0.2
COc1cccc(OCCn2cc(C(C)=O)c3ccccc32)c1	-26.6	.	26.8*	-5.6	0.5	20.8*	0.2
